In PubChem BioAssay (Tox21):
Inconclusive results are not listed. Active and inactive are the calls of the source. Calls follow the shape of the dose curve; as a rule, active = well fitted curve in the direction sought with a large enough effect in the repeat runs; inconclusive = weak or mixed curves; inactive = no such curve, though single readings can be large; an effect the other way counts as inactive or inconclusive.

Columns and labels:
[1] = qHTS RealTime-Glo MT Cell Viability Assay in HEK293 cells - 16 hour (AID 1224872); also: top concentration of the series differs between compounds; nearly all actives have a fitted effect of over 50% in size
Outline: (§1)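 Homogeneous bioluminescent viability format in HEK293 cells (600 cells/well). Following 5 h at 37 C/5% CO2, 23 nL compound was pintooled; the signal was measured repeatedly during 40 h incubation.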

[2] = qHTS RealTime-Glo MT Cell Viability Assay in HepG2 cells - 8 hour (AID 1224873); also: nearly all actives have a fitted effect of over 55% in size
Outline: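 HepG2 cells (600/well) mixed with RealTime-Glo MT reagent, settled 5 h at 37 C/5% CO2 before compound addition. Nonlytic NanoLuc luminescence from viable-cell prosubstrate reduction read repeatedly during 40 h treatment at 37 C.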

[3] = qHTS RealTime-Glo MT Cell Viability Assay in HEK293 cells - 40 hour (AID 1224874); conditions: RealTime-Glo luminescence; max response: hits give low values; also: nearly all actives have a fitted effect of over 50% in size
Outline: (§2)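 600 cells/well were plated with the nonlytic NanoLuc/prosubstrate reagent, pre-incubated 5 h, then given 23 nL of compound in DMSO. Incubation at 37 C for 40 h, with luminescence from viable-cell-reduced substrate read repeatedly from 0 h.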

[4] = A CellTox Green Cytotoxicity Assay to monitor cytotoxicity in HEK293 cells - 24 hour (AID 1224875); also: series mostly up to about 77 µM; nearly all actives have a fitted effect of over 45% in size
Outline: (§3)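 HEK293 cells, 600/well, were preincubated 5 hours and then exposed to compounds at 37 C for up to 40 hours. A cell-impermeant cyanine dye staining dead-cell DNA was read by fluorescence at 0, 8, 16, 24, 32 and 40 h time points.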

[5] = A CellTox Green Cytotoxicity Assay to monitor cytotoxicity in HepG2 cells - 16 hour (AID 1224876); also: nearly all actives have a fitted effect of over 45% in size
Outline: (§4)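 HepG2 cells, 600/well, preincubated 5 h with CellTox Green dye, then exposed to Tox21 compounds in DMSO at 37 C for up to 40 h. Dead-cell DNA fluorescence read at the indicated time point.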

[6] = qHTS RealTime-Glo MT Cell Viability Assay in HepG2 cells - 32 hour (AID 1224877); also: nearly all actives have a fitted effect of over 55% in size
Outline: (§5)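 Cell number in HepG2 cultures estimated from NanoLuc luminescence generated by metabolic reduction of a prosubstrate by living cells. The homogeneous, nonlytic format allowed repeated reads at 0, 8, 16, 24, 32 and 40 h of compound exposure.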

[7] = A CellTox Green Cytotoxicity Assay to monitor cytotoxicity in HepG2 cells - 24 hour (AID 1224878); also: nearly all actives have a fitted effect of over 45% in size
Outline: as §4

[8] = A CellTox Green Cytotoxicity Assay to monitor cytotoxicity in HepG2 cells - 40 hour (AID 1224879); also: nearly all actives have a fitted effect of over 40% in size
Outline: as §4

[9] = qHTS RealTime-Glo MT Cell Viability Assay in HEK293 cells - 0 hour (AID 1224880); also: top concentration of the series differs between compounds; nearly all actives have a fitted effect of over 45% in size
Outline: as §2

[10] = A CellTox Green Cytotoxicity Assay to monitor cytotoxicity in HEK293 cells - 32 hour (AID 1224881); also: nearly all actives have a fitted effect of over 40% in size
Outline: as §3

[11] = A CellTox Green Cytotoxicity Assay to monitor cytotoxicity in HepG2 cells - 0 hour (AID 1224882); also: nearly all actives have a fitted effect of over 35% in size
Outline: as §4

[12] = A CellTox Green Cytotoxicity Assay to monitor cytotoxicity in HepG2 cells - 32 hour (AID 1224883); also: nearly all actives have a fitted effect of over 50% in size
Outline: as §4

[13] = A CellTox Green Cytotoxicity Assay to monitor cytotoxicity in HEK293 cells - 8 hour (AID 1224884); also: nearly all actives have a fitted effect of over 35% in size
Outline: as §3

[14] = qHTS RealTime-Glo MT Cell Viability Assay in HepG2 cells - 16 hour (AID 1224885); also: nearly all actives have a fitted effect of over 50% in size
Outline: as §5

[15] = qHTS RealTime-Glo MT Cell Viability Assay in HEK293 cells - 24 hour (AID 1224886)
Outline: as §1

[16] = qHTS RealTime-Glo MT Cell Viability Assay in HEK293 cells - 8 hour (AID 1224887)
Outline: as §2

[17] = A CellTox Green Cytotoxicity Assay to monitor cytotoxicity in HEK293 cells - 16 hour (AID 1224888); also: nearly all actives have a fitted effect of over 35% in size
Outline: as §3

[18] = qHTS RealTime-Glo MT Cell Viability Assay in HepG2 cells - 0 hour (AID 1224889); also: nearly all actives have a fitted effect of over 50% in size
Outline: as §5

[19] = A CellTox Green Cytotoxicity Assay to monitor cytotoxicity in HepG2 cells - 8 hour (AID 1224890); also: nearly all actives have a fitted effect of over 45% in size
Outline: as §4

[20] = qHTS assay to identify small molecule antagonists of the estrogen receptor alpha (ER-alpha) signaling pathway using the BG1 cell line in the presence of 0.1 nM 17-beta-estradiol - cell viability counter screen (AID 1259241); also: nearly all actives have a fitted effect of over 40% in size
Outline: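 VM7Luc4E2, 4,000 cells/well, phenol red-free medium + 10% charcoal-stripped FBS; 24 hr plating; cpd + 0.1 nM E2 final, 22 hr 37C/5% CO2; CellTiter-Fluor 30 min, fluorescence.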
% is scaled to controls: 0 for no effect and ±100 for the full control effect.

CCN1CCc2nc(N)oc2CC1
inactive: Potency [1] | outcome [2] | max response [3] 0.505% | outcome [4] | outcome [5] | outcome [6] | outcome [7] | Potency [8] | Potency [9] | Potency [10] | outcome [11] | Potency [12] | Potency [13] | outcome [14] | Potency [15] | Potency [16] | outcome [17] | Potency [18] | outcome [19] | Potency [20]

CC[C@H](C)C(=O)O[C@H]1C[C@H](O)C=C2C=C[C@H](C)[C@H](CC[C@@H](O)C[C@@H](O)CC(=O)O)[C@H]21
inactive: Potency [1] | outcome [2] | max response [3] 13.5% | outcome [4] | outcome [5] | outcome [6] | outcome [7] | Potency [8] | Potency [9] | Potency [10] | outcome [11] | Potency [12] | Potency [13] | outcome [14] | Potency [15] | Potency [16] | outcome [17] | Potency [18]

CC1(C)S[C@@H]2[C@H](N=CN3CCCCCC3)C(=O)N2[C@H]1C(=O)O
inactive: Potency [1] | outcome [2] | max response [3] 6.57% | outcome [4] | outcome [5] | outcome [6] | outcome [7] | Potency [8] | Potency [9] | Potency [10] | outcome [11] | Potency [12] | Potency [13] | outcome [14] | Potency [15] | Potency [16] | outcome [17] | Potency [18] | outcome [19] | Potency [20]

C=C(C)C(=O)OCCN(CC)CC
inactive: Potency [1] | outcome [2] | max response [3] 2.31% | outcome [4] | outcome [5] | outcome [6] | outcome [7] | Potency [8] | Potency [9] | Potency [10] | outcome [11] | Potency [12] | Potency [13] | outcome [14] | Potency [15] | Potency [16] | outcome [17] | outcome [19] | Potency [20]

CCC(C=O)CC
inactive: Potency [1] | outcome [2] | max response [3] -5.72% | outcome [4] | outcome [5] | outcome [6] | outcome [7] | Potency [8] | Potency [9] | Potency [10] | outcome [11] | Potency [12] | Potency [13] | outcome [14] | Potency [15] | Potency [16] | outcome [17] | Potency [18] | outcome [19] | Potency [20]

CCCCCCCCCCl
inactive: Potency [1] | outcome [2] | max response [3] -0.474% | outcome [4] | outcome [5] | outcome [6] | outcome [7] | Potency [8] | Potency [9] | Potency [10] | outcome [11] | Potency [12] | Potency [13] | outcome [14] | Potency [15] | Potency [16] | outcome [17] | Potency [18] | Potency [20]

COc1ccc(C2CNC(=O)C2)cc1OC1CCCC1 (stereo unspecified)
inactive: Potency [1] | outcome [2] | max response [3] -17.5% | outcome [4] | outcome [5] | outcome [6] | outcome [7] | Potency [8] | Potency [9] | Potency [10] | outcome [11] | Potency [12] | Potency [13] | outcome [14] | Potency [15] | Potency [16] | outcome [17] | Potency [18] | outcome [19] | Potency [20]

O=C(O)c1cc(Br)c(O)c(Br)c1
inactive: Potency [1] | outcome [2] | max response [3] -4.67% | outcome [4] | outcome [5] | outcome [6] | outcome [7] | Potency [8] | Potency [9] | Potency [10] | outcome [11] | Potency [12] | Potency [13] | outcome [14] | Potency [15] | Potency [16] | outcome [17] | outcome [19] | Potency [20]

O=C(NCCc1c[nH]c2ccccc12)c1cccnc1
inactive: Potency [1] | outcome [2] | max response [3] -11.8% | outcome [4] | outcome [5] | outcome [6] | outcome [7] | Potency [8] | Potency [9] | Potency [10] | outcome [11] | Potency [12] | Potency [13] | outcome [14] | Potency [15] | Potency [16] | outcome [17] | Potency [18] | outcome [19] | Potency [20]

CCCCNc1ccc(C(=O)OCCN(C)C)cc1
inactive: Potency [1] | outcome [2] | max response [3] -3.43% | outcome [4] | outcome [5] | outcome [6] | outcome [7] | Potency [8] | Potency [9] | Potency [10] | outcome [11] | Potency [12] | Potency [13] | outcome [14] | Potency [15] | Potency [16] | outcome [17] | Potency [18] | outcome [19] | Potency [20]

Cc1cccc(C)c1OCC(C)N (stereo unspecified)
inactive: Potency [1] | outcome [2] | max response [3] 2.76% | outcome [4] | outcome [5] | outcome [6] | outcome [7] | Potency [8] | Potency [9] | Potency [10] | outcome [11] | Potency [12] | Potency [13] | outcome [14] | Potency [15] | Potency [16] | outcome [17] | Potency [18] | outcome [19] | Potency [20]

CCOC(=O)CC(=O)c1ccccc1
inactive: Potency [1] | outcome [2] | max response [3] 10.1% | outcome [4] | outcome [5] | outcome [6] | outcome [7] | Potency [8] | Potency [9] | Potency [10] | outcome [11] | Potency [12] | Potency [13] | outcome [14] | Potency [15] | Potency [16] | outcome [17] | Potency [18] | outcome [19] | Potency [20]

O=C(O)c1ccc(Cl)cc1Cl
inactive: Potency [1] | outcome [2] | max response [3] 7.46% | outcome [4] | outcome [5] | outcome [6] | outcome [7] | Potency [8] | Potency [9] | Potency [10] | outcome [11] | Potency [12] | Potency [15] | Potency [16] | outcome [17] | outcome [19] | Potency [20]

COc1cc2c(cc1OC)[C@@H]1CC(=O)[C@@H](CC(C)C)CN1CC2
inactive: Potency [1] | outcome [2] | max response [3] -11.9% | outcome [4] | outcome [5] | outcome [6] | outcome [7] | Potency [8] | Potency [9] | Potency [10] | outcome [11] | Potency [12] | outcome [14] | Potency [15] | Potency [16] | outcome [17] | Potency [18] | outcome [19] | Potency [20]
